High-throughput results from PubChem BioAssay.
SKKanGAS inh: blocks kanamycin growth of S. pyogenes SKKanGAS strain | 300,000 tested, 1.3% active | AID 1662 | BacTiter-Glo, 6 h | inhibition, % at 7.5 µM;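 active = mean replicate score, as percent of positive control median, at least 50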;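 also: strain carries kanamycin resistance gene driven by streptokinase promoter and grows in 40 µg/ml kanamycin; loss of luminescence reflects streptokinase promoter inhibition or plain growth inhibition; 0% = median of DMSO wells and 100% = positive control at its reference dose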
TIM10 inh: TIM10 yeast growth inhibition; S. cerevisiae TIM10 strain growth, BacTiter-Glo luminescence, 24 h; inhibition, % at 10 µM; 330,000 tested, 1.4% active;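 active = inhibition of 40% or more at the single tested concentration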;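 also: wild-type TIM10 isogenic control strain grown at permissive 25 °C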
tim10-1 inh: inhibits growth of tim10-1 mutant yeast | AID 463190 | 330,000 tested, 2.2% active | inhibition, % at 20 µM | S. cerevisiae tim10-1 ts strain growth, BacTiter-Glo, 24 h;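 active = inhibition of at least 40%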;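 also: mutant grown at 25 °C; 0% = DMSO wells with yeast and 100% = wells holding no yeast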
NLRP3 yeast inh: blocks the NALP3 inflammasome reconstituted in yeast. AID 2825. Yeast reconstituted NLRP3/ASC/caspase-1, beta-gal luminescence, 24 h. 330,000 tested, 0.39% active. inhibition, % at 10 µM;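 active = inhibition of 50% or more; inactive = inhibition below 50%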;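 also: plate controls were induced DMSO wells for no effect and uninduced yeast grown without galactose for full effect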
tim23-1 inh: tim23-1 yeast growth inhibition. S. cerevisiae tim23-1 growth, BacTiter-Glo luminescence, 24 h. 330,000 tested, 1.3% active. inhibition, % at 20 µM;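 active = growth inhibition of the mutant yeast at or above 50%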;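 also: temperature-sensitive mutant grown at 25 °C; plate controls were DMSO-treated mutant yeast for no effect and medium wells lacking yeast for full effect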
tim10-1 conf: tim10-1 yeast growth inhibition, confirmed | AID 463213 | shares compounds with tim10-1 inh | S. cerevisiae tim10-1 ts strain growth, BacTiter-Glo, 24 h | inhibition, % at 20 µM | 7,400 tested, 56% active;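 active = inhibition of yeast growth at or above a set limit in either of two repeat tests at 20 µM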;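 also: tim10-1 mutant grown at permissive 25 °C to find synthetic lethal compounds; 0% = DMSO yeast wells and 100% = medium wells without yeast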
The depositor's hits bear a star; · = not tested or not shown. The list is not random: actives were taken first. Their share in the collection is about 4.6%.

SMILES	SKKanGAS inh	TIM10 inh	tim10-1 inh	NLRP3 yeast inh	tim23-1 inh	tim10-1 conf
CCOc1c2c(nc3ccc(Cl)cc13)CCC2	-4	7	41*	16	35	32*
COc1cccc(C(=O)CSc2nnnn2C2CCCCC2)c1	0	11	44*	18	46	37*
CCSc1nnc(NC(=O)C2CSC3(C)CCC(=O)N23)s1 (configuration not stated)	·	8	10	-1	23	·
CC[C@H]1c2[nH]c3ccccc3c2C[C@@H]2C(=O)N(c3ccc(F)cc3)C(=O)N21	14	10	17	-2	20	·
Clc1ccc(-n2ncc3c(NCc4ccco4)ncnc32)cc1	23	13	23	16	16	·
CCN(CC)C(c1ccc(C)cc1)c1nnnn1C1CCCCC1 (configuration not stated)	7	36	44*	26	47	29
COc1cnc(-c2ccccn2)nc1Sc1ccc(C)cc1	67*	27	44*	38	35	26
CCOc1ccc(CCNC(=O)C(C)N2C(=O)CC(C)(C)Sc3ccccc32)cc1 (configuration not stated)	0	12	42*	-5	39	25
O=C(CCNc1cc(Cl)cc(Cl)c1)c1cccs1	-6	35	46*	12	42	19
CC1=CC(=C2C=CC(=O)C=C2)C=C(C)N1C	-6	6	-8	-2	2	·
COc1ccccc1NC(=S)N1CCN(c2nc(-c3ccccc3)cs2)CC1	-4	18	47*	9	25	29
Clc1ccccc1C1Nc2cccc3cccc(c23)N1	27	23	43*	22	35	34*
Oc1ccc(C=Nc2ccccc2-c2nc3ccccc3[nH]2)cc1	5	21	13	26	0	·
O=C(c1nc2ccccc2s1)N1CCSCC1	-6	-3	7	-9	12	·
C=CCn1c(=O)c2ccccc2n2c(SCC(C)=O)nnc12	1	-17	4	5	0	·
COCCOc1ccc(C(F)(F)F)cc1NC(=O)COC(=O)C12CC3CC(CC(O)(C3)C1)C2	-5	16	9	0	10	·
COc1ccc(Cn2nnnc2CN2CCC(c3nc4ccccc4s3)CC2)cc1	-4	30	41*	4	10	18
CCOc1cc(C(=O)OCC(=O)NCc2ccco2)cc(OCC)c1OCC	-3	10	22	-8	16	·
COc1ccc(S(=O)(=O)N(CC(=O)NCc2cccnc2)c2ccc(C)cc2)cc1OC	-3	14	-3	27	6	·
Cc1ccc(C2=NN(C(=O)C3CCCO3)C(c3ccco3)C2)cc1 (configuration not stated)	4	9	41*	10	28	19
Cc1ccc(S(=O)(=O)N/N=C\c2ccc3c(c2)OCO3)c(C)c1	-1	10	2	19	29	·
Cc1c(OCC(=O)NCCCN2CCOCC2)ccc2c3c(c(=O)oc12)CCC3	-11	25	48*	11	22	30
CCC(Oc1ccc(Br)cc1)C(=O)N1CCN(c2ncccn2)CC1 (configuration not stated)	3	15	17	5	47	·
CCOC(=O)N1CCC(NC(=O)c2ccc3c(Cl)c4c(nc3c2)CCCC4)CC1	·	21	41*	24	42	17
CCc1nnc(NC(=O)c2oc3ccccc3c2COC(C)C)s1	·	18	12	30	33	·
SMILES	SKKanGAS inh	TIM10 inh	tim10-1 inh	NLRP3 yeast inh	tim23-1 inh	tim10-1 conf
O=C(Cn1cnc2cc([N+](=O)[O-])ccc2c1=O)Nc1ccccc1-c1ccccc1	8	-24	-9	4	-17	·
CCc1c(C(=O)NCc2ccccc2Cl)[nH]c(C)c1C(C)=O	0	-5	56*	16	12	-5
Cc1cccc(NC(=S)N(CCN2CCOCC2)Cc2ccccc2F)c1	-4	-6	42*	-3	16	5
COC(=O)N1C(=O)[C@@](c2ccccc2)(C2CCCC2)N1C(=O)OC	-1	37	42*	1	31	32*
CN(CC12CC3CC(CC(C3)C1)C2)C(=O)c1ccco1	1	17	15	26	42	·
CC(OC(=O)c1ccc([N+](=O)[O-])s1)C(=O)NC1CCCCC1C (configuration not stated)	·	39	47*	9	19	39*
CC1CCCCN1S(=O)(=O)c1ccc(C(=O)Nc2nnc(-c3ccncc3)o2)cc1 (configuration not stated)	27	7	14	10	3	·
CCOC(=O)C1CCN(C(c2cccnc2)c2c(NC(=O)c3ccco3)sc(C)c2C)CC1 (configuration not stated)	6	-6	6	13	2	·
Cc1ccc2nc(SCC(=O)Nc3cc(C(C)(C)C)nn3-c3ccccc3)[nH]c2c1	2	24	44*	-8	21	25
COCCN1Cc2cccc(C(=O)Nc3ccc4c(c3)OCCO4)c2C1=O	16	14	45*	7	20	18
CCN(CC(=O)Nc1c(F)cccc1F)C(=O)CCNC(=O)c1ccco1	·	4	10	13	14	·
CC[N+](CC)(CC#Cc1ccccc1)CC(=O)c1ccc(Cl)cc1	-6	-5	51*	-4	22	45*
CCOc1cc(/C=N\Nc2nc(Nc3ccccc3)nc(N3CCOCC3)n2)ccc1OC(=O)c1ccco1	26	28	42*	4	20	27
O=C(c1cc(COc2cccc(C(F)(F)F)c2)on1)N1C[C@@H]2CCC[C@H]1C2	3	34	45*	11	37	34*
OC[C@H]1O[C@H](OC[C@H]2O[C@H](OC[C@H]3O[C@H](O[C@]4(CO)O[C@H](CO)[C@@H](O)[C@@H]4O)[C@H](O)[C@@H](O)[C@@H]3O)[C@H](O)[C@@H](O)[C@H]2O)[C@H](O)[C@@H](O)[C@H]1O	3	3	-4	4	16	·
COC(=O)c1ccc(CN2C(=O)NC(Cc3c[nH]c4ccccc34)C2=O)cc1 (configuration not stated)	-5	0	5	20	9	·
CCn1c(=O)n(CC)c2cc(N3CCCC3)c(NC(=O)c3ccc(C)cc3)cc21	-8	-9	42*	15	32	-15
O=C1NC(Cc2ccc(O)cc2)c2nc3ccc(Br)cc3c(=O)n2-c2ccc(Cl)cc21 (configuration not stated)	·	-1	7	-3	4	·
COc1ccc(-c2cccc(NC(=O)c3ccc4c(c3)OCO4)c2)nn1	1	9	13	4	14	·
Cc1onc(-c2ccccc2)c1C(=O)Nc1sc2c(c1C#N)CCC2	7	28	41*	18	33	42*
COC(=O)CC1C(=O)NCCN1C(=O)CSc1nc2ccccc2s1 (configuration not stated)	-5	-16	5	4	5	·
Cc1ccc2cccc(OCc3ccc(Br)cc3)c2n1	2	40	44*	40	39	17
